In PubChem BioAssay AID2685 (National Center for Advancing Translational Sciences (NCATS), 2010):
Screen size: about 320,000 compounds; about 2,100 (0.66%) were called active. Another 53% or so got no clear call; they are omitted. Calls follow the shape of the dose curve; as a rule, active = well fitted inhibition curve with a large enough effect in the signal ratio, with a control signal flat (not every such curve was filed as active); inconclusive = small, poorly fitted or top-dose-only effect, or effect the other way, or a change in a side signal; inactive = flat fitted curve, though single readings scatter; the % refers to the signal ratio. The list comes from a sample in which actives are over-represented; it also holds similar structures and randomly drawn compounds.

Assay: qHTS Assay for Lipid Storage Modulators in Drosophila S3 Cells;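 as to cell number change: cells counted by Cell Tracker Red CMTPX staining in the red channel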; as to lipid storage change, negative = inhibition: % is scaled to controls: 0 for no effect and ±100 for the full control effect
Settings: BODIPY lipid droplet fluorescence, 18-24 h, cells fed with added oleic acid; cell number change: measured here: cell count max response; series mostly up to 46.1 µM; lipid storage change, negative = inhibition: at the top concentration
Method in brief: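 Laser-scanning cytometry quantifies lipid droplet accumulation (500–530 nm total intensity; droplet/cell object ratio) in oleic acid-fed (400 uM added) Drosophila S3 cells treated with a concentration series. 20 uM Triacsin C defined 100% inhibition.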
Potency is read from the fitted curve at half-maximal effect.

| Compound | Potency | cell number change | lipid storage change, negative = inhibition | outcome |
| --- | --- | --- | --- | --- |
| Cc1ccc(-n2nc(C)c3c(C)c(CCC(=O)O)c(C)nc32)cc1C | – | 9.26% | – | inactive |
| O=C(O)CCCCCN1C(=O)/C(=C\c2ccncc2)SC1=S | 3.26 µM (active) | -19.2% | – | – |
| CCOC(=O)C1=C(COC(=O)CCC(=O)c2ccc(C)cc2)NC(=O)NC1C (configuration not stated) | – | 25.4% | 16.2% (inactive) | – |
| O=[N+]([O-])c1ccccc1S(=O)(=O)N1CCSCC1 | – | -12% | 25.8% (inactive) | – |
| O=C(Nc1cccc(NC(=O)c2ccc(Br)o2)n1)c1ccc(Br)o1 | – | -4.87% | 17.3% (inactive) | – |
| CCOC(CCn1c(SCC(=O)NC2CCCC2)nc2ccccc2c1=O)OCC | – | 7.57% | – | inactive |
| CC(=O)c1cccc(NC(=O)COc2ccc(S(=O)(=O)N3CCCCC3)cc2)c1 | – | 12.3% | 13.1% (inactive) | – |
| O=c1cc(N2CCCCCC2)[nH]c(=O)n1-c1ccc(Cl)cc1 | – | -2.94% | – | inactive |
| COCCn1c(C(F)(F)F)ccc(NC(=O)c2ccccc2)c1=O | 8.2 µM (active) | 27.8% | – | – |
| O=C1NC(=S)N/C1=C/c1ccc(Oc2ccc(C(F)(F)F)cc2[N+](=O)[O-])c(Cl)c1 | – | -6.9% | – | inactive |
| O=C(Cn1c(CSc2ccccc2)nc2ccccc21)Nc1ccccc1 | – | – | 2.53% (inactive) | – |
| CN1C/C(=C\c2ccc(N3CCOCC3)cc2)C(=O)/C(=C/c2ccc(N3CCOCC3)cc2)C1 | 7.31 µM (active) | -12.7% | – | – |
| COc1ccccc1NC(=O)N1C2CCCC1CC(NC(=O)c1ccccc1)C2 (configuration not stated) | – | 9.36% | -1.34% (inactive) | – |
| COc1ccc(NC(=O)C2CC(c3ccccc3O)=NO2)cc1OC (configuration not stated) | – | – | – | inactive |
| Cc1c(NC(=O)c2ccc(N(C)S(=O)(=O)c3ccccc3)cc2)c(=O)n(-c2ccccc2)n1C | – | 0.409% | – | inactive |
| Cc1cc(C)cc(OC(=O)COc2ccccc2C)c1 | – | 16.2% | 0.642% (inactive) | – |
| O=C(COc1cccc(-n2cnnn2)c1)Nc1ccccc1 | – | -12.3% | -13.1% (inactive) | – |
| Cc1ccc2cc(CN(Cc3ccco3)C(=S)NCC3CCCO3)c(=O)[nH]c2c1 (configuration not stated) | – | 3.25% | 7.64% (inactive) | – |
| Cc1nnc(NC(=O)CSc2ccc(-c3ccco3)nn2)s1 | – | 17.1% | 1.52% (inactive) | – |
| CC(=O)Cc1cc(=O)c2c(C)cc(O)c(C3OC(CO)C(O)C(O)C3O)c2o1 (configuration not stated) | – | -1.27% | -1.85% (inactive) | – |
| COc1cc(/C=C/C(=O)NC(C)(C)C)ccc1OCc1ccccc1 | 29.1 µM (active) | -27.6% | – | – |
| O=C(C1CCC1)N1CCCc2cc(S(=O)(=O)N3CCN(c4ccccc4)CC3)ccc21 | 3.26 µM (active) | -3.36% | – | – |
| COc1ccccc1NC(=O)N1CCCC1 | – | 1.33% | 8.15% (inactive) | – |
| Cc1c(C)c2ccc(OC(C)C(=O)N3CC[C@@]4(O)CCCC[C@H]4C3)c(C)c2oc1=O (some centres not stated) | 5.8 µM (active) | -28.5% | – | – |

| Compound | Potency | cell number change | lipid storage change, negative = inhibition | outcome |
| --- | --- | --- | --- | --- |
| COc1ccc(CCNC(=O)c2ccc3c(c2)NC(=O)C(CSCc2cc(C)ccc2C)N3)cc1OC (configuration not stated) | 23.1 µM (active) | 3.36% | – | – |
| COc1cccc(C2CCCN2Cc2nc(CC3CC3)no2)c1 (configuration not stated) | – | -10.7% | 13.7% (inactive) | – |
| Cc1cc[n+](Cc2ccc([N+](=O)[O-])cc2)cc1 | – | -4.93% | – | inactive |
| CCCCN1C[C@H](Cc2ccccc2)[C@@H](CC(=O)NCc2ccc(OC)cc2)C1=O | – | 2.91% | -12.4% (inactive) | – |
| Cn1c(SCC(N)=O)nnc1-c1ccc(C(C)(C)C)cc1 | – | -9.51% | -7.75% (inactive) | – |
| Nc1nc(-c2ccccc2)c(-c2ccccc2)s1 | – | – | 2.72% (inactive) | – |
| CCOC(=O)COc1ccc(Br)cc1/C=C1\SC(N)=NC1=O | 5.8 µM (active) | -21.5% | – | – |
| COc1ccc(CCNC(=O)CCCn2c(=O)c3cccn3c3cccnc32)c(OC)c1 | 16.4 µM (active) | -19.3% | – | – |
| Cc1ccc(Nc2cc(C)nc(-c3ccccc3)n2)cc1 | – | – | – | inactive |
| Cc1ccccc1NC(=O)CN1C(=O)N/C(=C\c2ccc(N3CCOCC3)c(F)c2)C1=O | – | -7.47% | – | inactive |
| CCc1nnc(NC(=O)CSc2nnc(CSc3nc(C)cc(C)n3)o2)s1 | – | 9.83% | 7.1% (inactive) | – |
| O=C(CN1C(=O)NC2(CCCC2)C1=O)Nc1ccccc1-c1ccccc1 | – | – | 7.06% (inactive) | – |
| O=C(CSc1nnc(-c2ccc(F)cc2)o1)NC1CCCCC1 | – | 12% | 15.9% (inactive) | – |
| COc1ccc(OC)c(S(=O)(=O)N2CCCC(C(=O)N3CCC(C(N)=O)CC3)C2)c1 (configuration not stated) | – | – | 29.6% (inactive) | – |
| CCN(CC)CCCNC(=O)C1CCCN(c2nnc(N3CCCC3=O)s2)C1 (configuration not stated) | 25.9 µM (active) | -17% | – | – |
| Cc1ccnc(NC(=O)c2ccc(N3C(=O)CCC3=O)cc2)c1 | – | -2.76% | -7.96% (inactive) | – |
| CN(C(=O)c1cccc(NC(=O)c2ccco2)c1)c1ccccc1 | – | 8.03% | 27% (inactive) | – |
| COC(=O)c1sccc1NC(=O)CC1C(=O)NCCN1C(=O)Nc1cc(Cl)ccc1OC (configuration not stated) | – | 13.4% | 8.74% (inactive) | – |
| O=C1OCCC1Sc1nnc(-c2ccc(Br)cc2)o1 (configuration not stated) | – | 7.55% | 5.68% (inactive) | – |
| COc1ccc(/C=C2\SC(=Nc3ccccc3OC)NC2=O)cc1 | – | -11.5% | 13% (inactive) | – |
| COC(=O)CCN(c1ccccc1)S(=O)(=O)c1cc(-c2cc(C)no2)ccc1OC | – | – | – | inactive |
| Cc1nn(C)c(C)c1S(=O)(=O)N(CC(=O)NCCN1CCOCC1)c1ccc(C(C)C)cc1 | – | 12.7% | 7.54% (inactive) | – |
| Cc1ccc2c(c1)N(C(=O)CSc1nncn1C)C(C)(C)c1ssc(=S)c1-2 | – | -13.4% | -13.1% (inactive) | – |
